Experimental data published in PubChem BioAssay.
Activity calls are given as the source filed them. Unless noted, the rule behind the calls is not given here.

Legend:
[1] = anti-His antibody binders, primary screen, artefact control for SMM control protein annotation, biochemical, small-molecule microarray, 635 nm fluorescence (AID 1128); conditions: anti-His Alexa647 antibody binding, higher = more signal;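 note: score merges feature fluorescence with signal-to-noise for each printed compound spot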
[2] = system: Human papillomavirus type 1a E7 protein (residues 1-88); assay: HPV1a E7 small-molecule binders, primary screen, biochemical, small-molecule microarray, residues 1-88, 635 nm (AID 1129); conditions: small-molecule microarray binding, fluorescence 635 nm; higher = more signal
[3] = biological target: Focal adhesion kinase 1 (Homo sapiens) (UniProt Q05397); assay: small-molecule microarray binders of FAK, primary screen, biochemical, 635/667 nm fluorescence, BSA, DTT (AID 1130); conditions: PTK2 binding, 635 nm fluorescence, higher = more signal;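 note: composite of spot emission at 667 nm and signal to noise over triplicate slides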
[4] = system: Fibrinogen (Alexa647-labelled); assay: fibrinogen binders on compound microarrays, profiling panel, artefact control for SMM control-protein annotation, biochemical, small-molecule microarray, 635/667 nm fluorescence (AID 1131); conditions: fibrinogen-A647 binding fluorescence, higher = more signal;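 note: z-score merges 667 nm fluorescence with per-spot signal-to-noise over triplicate slides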
[5] = biological target: Follistatin (Homo sapiens) (UniProt P19883); assay: follistatin binders on small-molecule microarrays, primary screen, biochemical, small-molecule microarray, 635/667 nm fluorescence (AID 1132); conditions: FST binding, 635 nm fluorescence, higher = more signal
[6] = biological target: Fibroblast growth factor 2 (Homo sapiens) (UniProt P09038); assay: FGF2 binders on small-molecule microarrays, primary screen, biochemical, small-molecule microarray, 635/667 nm fluorescence (AID 1133); conditions: small-molecule microarray binding, FGF2, fluorescence 635/667; higher = more signal
[7] = mitochondrial membrane potential change in A549 cells, profiling panel, cell-based, JC-1 fluorescence, basal, 24 h, 100 nL (AID 1138); conditions: higher = more signal;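 note: A549 lung adenocarcinoma cells under basal conditions with no added stimulus; test concentration not given here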
Lefty1 = Lefty1 binders on small-molecule microarrays, primary screen, biochemical, small-molecule microarray, 635/667 nm fluorescence (AID 1139); conditions: small-molecule microarray binding, fluorescence 635/667; higher = more signal
[8] = system: wheat germ agglutinin (Triticum aestivum), Alexa647-labelled; assay: wheat germ agglutinin binders on compound microarrays, profiling panel, artefact control for SMM control-protein annotation, biochemical, small-molecule microarray, 635/667 nm fluorescence (AID 1140); conditions: WGA-A647 binding, 635 nm fluorescence, higher = more signal;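 note: score merges 667 nm feature emission with signal to noise over triplicate slides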
[9] = biological target: Luciferin 4-monooxygenase (Photinus pyralis) (UniProt P08659); assay: firefly luciferase enzyme inhibitors, primary screen, biochemical, luminescence, purified enzyme, 2006 set (AID 1141); conditions: SteadyGlo luminescence, 30 min, higher = more signal, called active from +8 up or from −8 down;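 note: cell-free assay with purified firefly luciferase at 100 ng per well in PBS; test concentration not given here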
[10] = system: Wnt5a (protein binding on small-molecule microarray); assay: Wnt5a binders on small-molecule microarray, primary screen, biophysical, 635/667 nm fluorescence (AID 1142); conditions: 635 nm fluorescence, higher = more signal;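 note: fluorescence read at 667 nm with signal to noise per printed feature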
[11] = cell viability in Huh7 cells, primary screen, cytotoxicity control for HCV replication inhibitor project, CellTiter-Glo luminescence, basal, 48 h (AID 1143); conditions: Huh7 HCV replicon, higher = more signal, called active from +8 up or from −8 down;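 note: Huh7 hepatoma cells carrying a hepatitis C replication reporter with no stimulus; test concentration not given here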
[12] = P. aeruginosa biofilm formation inhibitors, primary screen, PAO1 strain, BacTiter-Glo luminescence, LB-PBS (AID 1144); conditions: 12 h, higher = more signal
[13] = CREB reporter modulators without forskolin, primary screen, cell-based, PC12, CRE-LacZ reporter, unstimulated (AID 1145); conditions: no forskolin, luminescence, 4.5 h, higher = more signal, called active from +8 up or from −8 down
[14] = CREB reporter modulators under forskolin, primary screen, cell-based, PC12, CRE-LacZ reporter, forskolin-stimulated (AID 1146); conditions: luminescence, 4.5 h, higher = more signal, called active from +8 up or from −8 down;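 note: PC12 cells with 6xCRE LacZ reporter stimulated by forskolin 10 µM; beta-galactosidase reporter signal reflecting CREB driven transcription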
[15] = biological target: Streptavidin (Streptomyces avidinii) (UniProt P22629); assay: streptavidin binders on small-molecule microarray, primary screen, artefact control for SMM compound annotation, biophysical, 635/667 nm fluorescence (AID 1147); conditions: streptavidin binding, higher = more signal;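 note: signal reflects streptavidin binding to arrayed compounds as a control protein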
[16] = small-molecule binders of probe aInhba, primary screen, biochemical, small-molecule microarray, 635/667 nm fluorescence (AID 1148); conditions: higher = more signal;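 note: score merges 667nm spot fluorescence with signal-to-noise for antibody binding to printed compounds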
Torsin-1A (Homo sapiens) [17] = biological target: Torsin-1A (Homo sapiens) (UniProt O14656); assay: torsin A binders from cell lysate, primary screen, small-molecule microarray, wild-type, 635/667 nm (AID 1149); conditions: COS7 hTOR1A-WT lysate, 635 nm fluorescence, higher = more signal
Torsin-1A (Homo sapiens) [18] = biological target: Torsin-1A (Homo sapiens) (UniProt O14656); assay: small-molecule binders of mutant TOR1A in lysate, primary screen, cell lysate, small-molecule microarray, COS7 lysate, 635/667 nm fluorescence (AID 1150); conditions: COS7 hTOR1A mutant lysate, 635 nm fluorescence, higher = more signal;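 note: score pools 667 nm emission and signal to noise measuring lysate protein binding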
[19] = system: Sonic hedgehog protein (Shh); assay: small-molecule binders of Shh protein, primary screen, biochemical, small-molecule microarray, 635/667 nm fluorescence (AID 1151); conditions: small-molecule microarray binding, 635 nm fluorescence; higher = more signal;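 note: Shh protein binding to compounds spotted on small-molecule microarray slides; score combines spot fluorescence intensity with signal-to-noise across triplicate slides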

Sequence of Torsin-1A (Homo sapiens) (O14656 whole entry, looked up): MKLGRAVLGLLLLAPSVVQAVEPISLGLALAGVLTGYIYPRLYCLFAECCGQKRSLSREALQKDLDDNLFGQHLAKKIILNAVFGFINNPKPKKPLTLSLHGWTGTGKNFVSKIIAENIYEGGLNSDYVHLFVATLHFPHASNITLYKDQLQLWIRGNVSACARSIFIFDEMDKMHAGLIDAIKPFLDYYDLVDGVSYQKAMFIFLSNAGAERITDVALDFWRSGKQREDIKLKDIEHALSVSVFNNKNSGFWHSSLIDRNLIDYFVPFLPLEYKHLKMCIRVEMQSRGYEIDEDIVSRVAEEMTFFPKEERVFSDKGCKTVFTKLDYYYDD
Sequence of Streptavidin (Streptomyces avidinii) (P22629 whole entry, looked up): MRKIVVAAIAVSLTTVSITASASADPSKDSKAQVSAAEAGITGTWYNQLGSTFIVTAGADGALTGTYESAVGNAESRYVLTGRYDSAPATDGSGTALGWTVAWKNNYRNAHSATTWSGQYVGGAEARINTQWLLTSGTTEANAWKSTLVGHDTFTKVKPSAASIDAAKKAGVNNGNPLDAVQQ
Sequence of Follistatin (Homo sapiens) (P19883 whole entry, looked up): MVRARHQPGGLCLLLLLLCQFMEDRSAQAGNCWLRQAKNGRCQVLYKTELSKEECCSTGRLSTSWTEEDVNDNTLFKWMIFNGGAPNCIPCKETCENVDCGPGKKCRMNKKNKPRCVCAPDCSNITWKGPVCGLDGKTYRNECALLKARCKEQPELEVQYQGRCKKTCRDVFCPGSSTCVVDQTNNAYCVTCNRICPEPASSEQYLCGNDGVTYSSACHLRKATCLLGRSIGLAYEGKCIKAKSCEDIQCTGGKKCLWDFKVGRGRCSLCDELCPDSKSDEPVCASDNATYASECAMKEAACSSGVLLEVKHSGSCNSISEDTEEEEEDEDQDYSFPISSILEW
Sequence of Luciferin 4-monooxygenase (Photinus pyralis) (P08659 whole entry, looked up): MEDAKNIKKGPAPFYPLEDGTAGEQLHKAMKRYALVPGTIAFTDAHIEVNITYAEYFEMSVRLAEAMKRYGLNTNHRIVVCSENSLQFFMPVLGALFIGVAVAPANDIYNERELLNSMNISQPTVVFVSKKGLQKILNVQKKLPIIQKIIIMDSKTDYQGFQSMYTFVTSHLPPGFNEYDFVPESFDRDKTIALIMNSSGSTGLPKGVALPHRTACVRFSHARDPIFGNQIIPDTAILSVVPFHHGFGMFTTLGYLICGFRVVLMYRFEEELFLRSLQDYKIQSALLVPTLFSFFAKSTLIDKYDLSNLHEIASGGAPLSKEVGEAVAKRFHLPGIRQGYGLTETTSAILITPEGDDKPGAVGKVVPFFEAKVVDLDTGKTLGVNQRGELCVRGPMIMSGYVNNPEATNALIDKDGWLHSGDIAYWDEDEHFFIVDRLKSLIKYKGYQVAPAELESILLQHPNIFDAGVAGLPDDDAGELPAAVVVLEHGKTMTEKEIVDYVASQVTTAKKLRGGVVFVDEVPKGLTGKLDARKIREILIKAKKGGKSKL
Sequence of Fibroblast growth factor 2 (Homo sapiens) (P09038 whole entry, looked up): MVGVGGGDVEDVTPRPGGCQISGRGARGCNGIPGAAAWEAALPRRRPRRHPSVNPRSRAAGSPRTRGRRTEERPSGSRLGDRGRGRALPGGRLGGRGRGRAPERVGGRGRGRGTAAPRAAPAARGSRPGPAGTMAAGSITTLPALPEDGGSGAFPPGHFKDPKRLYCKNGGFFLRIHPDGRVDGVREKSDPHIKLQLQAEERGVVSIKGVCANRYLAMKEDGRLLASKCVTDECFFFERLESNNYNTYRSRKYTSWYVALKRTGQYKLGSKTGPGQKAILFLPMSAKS
Sequence of Focal adhesion kinase 1 (Homo sapiens) (Q05397 whole entry, looked up): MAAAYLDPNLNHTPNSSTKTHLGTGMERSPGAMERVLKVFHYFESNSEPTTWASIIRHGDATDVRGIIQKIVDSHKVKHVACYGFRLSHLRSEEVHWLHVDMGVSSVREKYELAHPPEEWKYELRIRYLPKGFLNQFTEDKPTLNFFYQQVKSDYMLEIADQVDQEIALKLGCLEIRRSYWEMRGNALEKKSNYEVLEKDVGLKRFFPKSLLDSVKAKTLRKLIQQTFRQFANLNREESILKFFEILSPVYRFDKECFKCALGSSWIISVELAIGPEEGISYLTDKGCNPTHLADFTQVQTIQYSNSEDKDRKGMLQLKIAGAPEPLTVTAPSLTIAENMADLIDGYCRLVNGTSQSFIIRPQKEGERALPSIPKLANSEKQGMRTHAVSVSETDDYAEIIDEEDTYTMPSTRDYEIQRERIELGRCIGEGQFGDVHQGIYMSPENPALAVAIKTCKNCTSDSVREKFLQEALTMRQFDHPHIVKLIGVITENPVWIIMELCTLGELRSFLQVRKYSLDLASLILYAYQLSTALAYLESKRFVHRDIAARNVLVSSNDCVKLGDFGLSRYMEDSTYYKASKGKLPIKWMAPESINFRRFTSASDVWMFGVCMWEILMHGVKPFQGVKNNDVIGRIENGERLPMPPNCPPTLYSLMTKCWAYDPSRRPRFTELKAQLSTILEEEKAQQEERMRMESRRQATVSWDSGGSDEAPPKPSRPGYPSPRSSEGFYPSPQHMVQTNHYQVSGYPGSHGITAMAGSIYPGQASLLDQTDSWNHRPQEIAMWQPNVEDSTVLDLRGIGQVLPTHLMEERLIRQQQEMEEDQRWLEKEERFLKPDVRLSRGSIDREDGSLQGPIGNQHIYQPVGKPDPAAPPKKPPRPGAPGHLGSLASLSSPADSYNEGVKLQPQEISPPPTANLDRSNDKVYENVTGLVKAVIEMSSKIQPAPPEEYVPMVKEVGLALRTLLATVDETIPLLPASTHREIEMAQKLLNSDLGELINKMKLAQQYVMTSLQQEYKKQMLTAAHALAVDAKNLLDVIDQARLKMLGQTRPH

SMILES | composite z-score [1] | composite z-score [2] | composite z-score [3] | composite z-score [4] | composite z-score [5] | composite z-score [6] | z-score [7] | composite z-score (Lefty1) | composite z-score [8] | z-score [9] | composite z-score [10] | z-score [11] | z-score [12] | z-score [13] | z-score [14] | composite z-score [15] | composite z-score [16] | composite z-score (Torsin-1A (Homo sapiens) [17]) | composite z-score (Torsin-1A (Homo sapiens) [18]) | composite z-score [19]
O=C1OCCC=C[C@H]2OC34C=CCN(c5ccc(Cl)cc5)C(=O)[C@H]3N(CCCCCO)C(=O)[C@@H]4C12 (stereo not given in full) | 3.41 | -0.457 | -0.226 | -0.929 | -0.514 | -0.297 | 2.6 | -0.314 | -0.21 | -1.31 (inactive) | -0.244 | -0.091 (inactive) | -0.622 (inactive) | 0.187 (inactive) | -0.382 (inactive) | -0.654 | -0.0986 | 0.0095 | 1.05 | 0.58
NCCCCCCNC(=O)[C@H]1C[C@H]2C(=O)N[C@@H](Cc3ccccc3)C(=O)N2[C@H]1c1ccc(O)cc1 | 2.04 | 0.692 | 0.937 | 0.999 | 1.32 | 0.619 | -0.267 | 0.795 | 1.1 | 0.166 (inactive) | 0.21 | 0.277 (inactive) | -0.652 (inactive) | -1.48 (inactive) | -1.24 (inactive) | 1.38 | 0.103 | 2.14 | 0.394 | 1.07
CON(C)C(=O)C=C1C[C@@H](c2cccc(Cl)c2)O[C@@H](c2cccc(Cl)c2)O1 | 1.15 | 0.878 | 0.441 | 0.472 | 0.412 | 0.372 | 3.69 | 0.669 | 0.462 | -0.344 (inactive) | -0.124 | -3.94 (inactive) | 0.875 (inactive) | 0.481 (inactive) | -1.07 (inactive) | 2.55 | -0.183 | 0.643 | 0.124 | 0.774
COc1ccccc1CN1C(=O)c2ccccc2[C@](Cc2ccccc2I)(C(=O)NC(C)C)[C@@H]1c1ccc(CO)cc1 | 1.94 | 1.24 | 0.629 | 0.983 | 1.14 | 0.506 | 1.86 | 0.773 | 1.16 | 1.35 (inactive) | 0.449 | -3.63 (inactive) | 0.0633 (inactive) | -0.0243 (inactive) | 1.08 (inactive) | 1.13 | 0.0422 | 0.667 | 1.08 | 1.78
C=CCN1C(=O)[C@]2(CC=C)N=C(c3ccc(OCCCO)cc3)O[C@@H]2c2ccccc21 | 3.19 | 1.16 | 0.496 | 0.297 | 1.39 | 1.56 | -0.998 | 0.768 | 1.14 | -3.31 (inactive) | 0.731 | -4.15 (inactive) | 0.312 (inactive) | 0.796 (inactive) | -0.953 (inactive) | 0.842 | 0.296 | 0.265 | 0.538 | 1.65
[N-]=[N+]=Nc1ccccc1[C@@H]1OC(c2ccc(OCCCO)cc2)=N[C@]1(CCS(=O)(=O)c1ccccc1)C(=O)NCCN1CCOCC1 | 0.903 | 1.28 | -0.018 | 0.962 | 1.14 | -0.29 | -0.377 | 0.393 | 1.04 | -8.81 (active) | 0.391 | -4.79 (inactive) | -0.124 (inactive) | 0.549 (inactive) | -1.18 (inactive) | 0.637 | 0.109 | 1.13 | 1.15 | -0.252
COCCOC(=O)N1C(=O)[C@@]2(c3cc(C#CC4=CCCCC4)ccc31)[C@H](C(=O)N1CCN(c3ncccn3)CC1)[C@H]1C(=O)O[C@H](c3ccccc3)[C@H](c3ccccc3)N1[C@@H]2c1ccc(O)cc1 | 1.26 | 1.19 | 0.778 | 0.804 | 1.21 | 0.29 | -1.05 | 0.819 | 1.11 | -0.94 (inactive) | 0.282 | -1.17 (inactive) | -0.13 (inactive) | 0.761 (inactive) | -0.0066 (inactive) | 0.45 | -0.0736 | 0.714 | 0.296 | 1.5
O=C1O[C@@H](c2ccccc2)[C@@H](c2ccccc2)N2[C@@H](c3ccccc3OCCO)[C@]3(C(=O)Nc4ccc(C#CCCO)cc43)[C@@H](C(=O)Nc3nc4ccccc4s3)[C@H]12 | 2.3 | 1.21 | 0.487 | 0.956 | 1.33 | 0.737 | -2.04 | 1.55 | 1.23 | -0.778 (inactive) | 0.559 | -0.975 (inactive) | -0.562 (inactive) | -0.671 (inactive) | 0.308 (inactive) | 1.39 | 0.269 | 0.515 | 0.585 | 1.36
O=C1O[C@@H](c2ccccc2)[C@@H](c2ccccc2)N2[C@@H](c3ccccc3OCCO)[C@]3(C(=O)Nc4ccccc43)[C@@H](C(=O)NC[C@H](O)c3ccccc3)[C@H]12 | -0.27 | 1.19 | 0.682 | -0.0424 | -0.185 | -0.452 | 0.171 | -0.373 | -0.545 | 0.0121 (inactive) | -0.123 | -6.2 (inactive) | -0.668 (inactive) | 0.209 (inactive) | 4.03 (inactive) | -0.625 | -0.149 | 0.604 | 0.297 | 0.0935
